Data: PubChem BioAssay (NCI)
This is part of a sample that, as a whole, favours compounds with a hit. Of some 83,000 tested, about 20% had one in any assay.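 For each line, cells grew in 96-well plates with the test compound present at a single concentration for 48 hours.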 Unmarked numbers belong to inactive results. The source made the active and inactive calls. Rule for the calls: active = growth percent below 10; inactive = the rest.

What was measured:
Test in all cases: NCI-60 one-dose screen, 48 h (100 = growth as untreated, 0 = no growth, -100 = all killed)
Conditions in all cases: 10 µM unless noted
NCI-H23 lung = test system: NCI-H23 lung
NCI-H226 lung = test system: NCI-H226 lung
NCI-H322M lung = test system: NCI-H322M lung
HOP-62 NSCLC = test system: HOP-62 NSCLC
NCI-H460 lung = test system: NCI-H460 lung
HOP-92 NSCLC = test system: HOP-92 NSCLC
NCI-H522 lung = test system: NCI-H522 lung
A549/ATCC NSCLC = test system: A549/ATCC NSCLC
786-0 renal = test system: 786-0 renal
COLO 205 colon = test system: COLO 205 colon
DU-145 prostate = test system: DU-145 prostate
K-562 leukemia = test system: K-562 leukemia
MALME-3M melanoma = test system: MALME-3M melanoma
MDA-MB-231 breast = test system: MDA-MB-231 breast
RXF 393 renal = test system: RXF 393 renal
SF-268 CNS = test system: SF-268 CNS
SF-295 CNS = test system: SF-295 CNS
SF-539 CNS = test system: SF-539 CNS
UACC-257 melanoma = test system: UACC-257 melanoma
M14 melanoma = test system: M14 melanoma

Structure (SMILES)	growth (NCI-H23 lung)	growth (NCI-H226 lung)	growth (NCI-H322M lung)	growth (HOP-62 NSCLC)	growth (NCI-H460 lung)	growth (HOP-92 NSCLC)	growth (NCI-H522 lung)	growth (A549/ATCC NSCLC)	growth (786-0 renal)	growth (COLO 205 colon)	growth (DU-145 prostate)	growth (K-562 leukemia)	growth (MALME-3M melanoma)	growth (MDA-MB-231 breast)	growth (RXF 393 renal)	growth (SF-268 CNS)	growth (SF-295 CNS)	growth (SF-539 CNS)	growth (UACC-257 melanoma)	growth (M14 melanoma)
CC(C)[C@]12O[C@H]1[C@@H]1O[C@]13[C@]1(O[C@H]1C[C@H]1c4c(C(=O)c5ccccc5)oc(OC(=O)c5ccccc5)c4CC[C@@]13C)[C@@H]2O	-14.9% (active)	-12.8% (active)	9.46% (active)	-0.399% (active)	9.07% (active)	-9.38% (active)	-39.6% (active)	1.72% (active)	1.31% (active)	-57% (active)	0.787% (active)	-12.5% (active)	-59.1% (active)	34.3%	-81.1% (active)	-20.7% (active)	8.47% (active)	-40.6% (active)	-25.5% (active)	-73.7% (active)
CC(=O)OC1CCC2(C)C(CCC3C2CC(=O)C2(C)C3CC(Sc3ccc(N(CCCl)CCCl)cc3)C2C(C)=O)C1 (stereo not given)	97.3%	83.7%	104%	108%	32.5%	109%	83%	55.6%	82.6%	9.14% (active)	100%	7.43% (active)	139%	85.6%	107%	85.9%	67.6%	13.7%	90.3%	81%
COC(=O)[C@@H](C)C[C@H](Cc1ccccc1)NC(=O)c1nc([C@@H](C[C@H](C(C)C)N(C)C(=O)[C@@H](NC(=O)[C@H]2CCCN2C)C(C)C)OC(C)=O)sc1C	31.8%	43.4%	35.2%	21.1%	7.21% (active)	8.77% (active)	-23.7% (active)	16.1%	14.3%	-74.2% (active)	17.7%	9.29% (active)	54.4%	14.1%	39%	30.6%	10.6%	-8.41% (active)	51.1%	1.43% (active)
COc1ccc2nc(NC(=O)COc3cc(/C=C\c4cc(OC)c(OC)c(OC)c4)ccc3OC)sc2c1	32.1%	40.1%	25.3%	45%	4.25% (active)	50.9%	-19.7% (active)	25.7%	61%	26%	0.406% (active)	15.6%	14.1%	22.7%	-19.9% (active)	42.3%	-2.09% (active)	-7.12% (active)	59.5%	22.9%
Clc1cccc(NCOOC2(OOCNc3cccc(Cl)c3)CCCCC2)c1	43.6%	94.7%	73.7%	49.5%	77.2%	-46.3% (active)	14.7%	3.1% (active)	10.8%	96.6%	73.3%	-41% (active)	74.5%	81.7%	108%	73.1%	74.8%	16.4%	87.7%	60.4%
COc1ccc(C2=CC(c3ccc(OC)c(OC)c3)c3c(c4ccccc4oc3=O)O2)cc1OC (stereo not given)	63.4%	89.5%	35.8%	49%	9.23% (active)	-12.5% (active)	-43.7% (active)	39.4%	25.7%	9.01% (active)	9.25% (active)	1.17% (active)	75.3%	27.8%	33.2%	38.7%	-54.4% (active)	-17.8% (active)	66.9%	12.9%
COC(=O)[C@@H](C)C[C@H](Cc1ccccc1)NC(=O)c1csc([C@@H](C[C@H](C(C)C)N(C)C(=O)[C@H](C)NC(=O)[C@H]2CCCCN2C)OC(C)=O)n1	46%	61%	40.6%	32.6%	12%	40.4%	8.96% (active)	46.6%	35%	-16.2% (active)	4.34% (active)	10% (active)	44.2%	19.5%	8.78% (active)	46.9%	17%	-2.07% (active)	45.8%	5.98% (active)
CCOc1ccc(/C=C/[N+](=O)[O-])cc1	87.8%	81.4%	98.5%	110%	98.2%	76.6%	96.8%	78.8%	92.4%	94.1%	99.3%	69%	106%	92.8%	16.9%	98.9%	82.5%	39%	85.5%	54.5%
